# Reference: the supplement of paper PMC3334620
# Over roughly 33,000 sequences, “E-score (-0.5 to 0.5)” has its median near -0.0059; the highest 2% begin near 0.26. For the sample, the highest values were picked, then their nearest neighbours and some sequences at random.
# Target: T1, Cin5 (UniProt P40917)
# T1 sequence: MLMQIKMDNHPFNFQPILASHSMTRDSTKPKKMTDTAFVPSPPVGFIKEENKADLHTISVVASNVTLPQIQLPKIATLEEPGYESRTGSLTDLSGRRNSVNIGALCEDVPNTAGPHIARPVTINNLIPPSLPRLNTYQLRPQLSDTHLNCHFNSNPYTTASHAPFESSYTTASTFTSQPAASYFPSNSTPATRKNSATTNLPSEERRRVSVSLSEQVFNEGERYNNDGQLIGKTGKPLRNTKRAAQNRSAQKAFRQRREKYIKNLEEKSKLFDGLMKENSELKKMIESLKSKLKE
# Test: PBM E-score (8-mer binding enrichment) (E-score (-0.5 to 0.5)); higher = stronger / more preferred TF binding
# Conditions: protein concentration: 100 nM; construct: GST-full length
# Experimental: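 Universal 'all 10-mer' protein binding microarrays (Agilent AMADID 015681) probed with GST-tagged S. cerevisiae TFs (full-length or DBD) made by in vitro transcription/translation (PURExpress), about 100-200 nM. Bound TF was detected with fluorescent anti-GST. Each ungapped 8-mer (which stands for itself and its reverse complement) is scored by the PBM enrichment score (E-score), a modified Wilcoxon-Mann-Whitney statistic from -0.5 to +0.5, computed with the Universal PBM Analysis Suite. Scale: above 0.35 generally sequence-specific binding.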
row,Sequence,PBM E-score
1,AGTGAGTA,0.284
2,GTTAGATA,0.113
3,TAATAAAA,0.235
4,GATCTCAA,0.112
5,GCAAGCAA,0.00274
6,GTATATAC,0.104
7,ATTCCGCC,0.215
8,AATAAATA,0.293
9,GTGTAAGA,0.0309
10,GTTAACTA,0.205
11,TAATCCAA,0.283
12,CAATAACA,0.193
13,GACGTACC,-0.0136
14,GATGCTTA,0.0868
15,ATTCATTA,0.122
16,ATAACATG,0.0972
17,CTTTTGGA,-0.0744
18,GTACTTCA,0.279
19,ACTTTTCT,0.0353
20,GCCCAATA,0.0485
21,CAATACCA,0.0989
22,TACTGAAA,0.267
23,GAGTAATA,0.26
24,AAGTAACG,-0.0154
25,CATCGAAA,-0.0105

row,Sequence,PBM E-score
1,TATAAATA,0.283
2,ATTATGTA,0.42
3,CCCGGAGG,-0.377
4,AAGGTGAA,-0.0511
5,ATCACATA,0.291
6,AACATAAA,0.0668
7,GTAAATCA,0.284
8,CGTCCCAC,-0.0257
9,GTAAATTA,0.192
10,TGATAAAA,0.0968
11,CAAAGATA,0.12
12,GAATACCA,0.207
13,GCACCACA,-0.122
14,GGGCAGGA,-0.00266
15,AACTATAC,0.0815
16,CATCAAAC,0.0949
17,CGTAGTCA,-0.015
18,CCCAGTTC,0.175
19,AAGAAGTG,0.015
20,GACATACA,0.314
21,GTAAGCAC,0.319
22,TCTGGGCA,-0.124
23,CGTGCCTA,-0.177
24,AGAATATA,0.105
25,CTTATTTA,0.164

row,Sequence,PBM E-score
1,CAATATCA,0.108
2,ATAACATA,0.26
3,CCTTACGA,-0.114
4,ATAAATTA,0.349
5,ATTATATC,0.197
6,ATGTCCAA,0.0429
7,CTACACCA,-0.00077
8,AAATTCTC,-0.0624
9,AAAGCAGA,0.178
10,CCGCCCCA,0.109
11,AGTATATA,0.346
12,TCGATTAA,0.267
13,CATGACAA,0.0097
14,GCAGCAAC,-0.0419
15,ATAGGCCG,-0.185
16,ATGCCCCA,-0.0481
17,ACTAATTC,0.204
18,AAAAACCA,0.0166
19,CTAAGCGA,0.0261
20,AACCCAAC,0.17
21,AACCTCCG,-0.183
22,CTTAGATC,-0.0574
23,CTGACGTA,0.278
24,CCGCATAA,0.283
25,CTTGCGTC,-2e-05

row,Sequence,PBM E-score
1,CTCCACAC,-0.0294
2,ATATCCCC,0.0837
3,ATACATAG,0.159
4,AGCCGACG,-0.0574
5,ACTAATAC,0.26
6,CTCTATAC,-0.0333
7,GTTATGAA,0.159
8,AAAATCGC,0.0818
9,GTCTATTA,0.0891
10,AGTAATAT,0.306
11,GTTTAATA,0.143
12,ATAATAAG,0.225
13,AGCCTTGC,-0.0563
14,AAAATATA,0.159
15,GGAAGATA,0.13
16,AAAGATAT,0.3
17,CAGGTCCC,-0.187
18,ATGAATAA,0.142
19,AGGTTTAT,0.251
20,GCCGCGAA,-0.133
21,ACCTCATC,0.0947
22,ATTACAGA,0.0804
23,AAAATCAG,0.00782
24,ATAACTAA,0.141
25,ATACAACA,0.272

row,Sequence,PBM E-score
1,ATATACAC,0.134
2,TGGAGCCA,-0.184
3,AAACTTGT,0.0442
4,ACTATATC,0.214
5,GCTGTTCC,-0.0338
6,AATATTTC,0.18
7,AAACCATT,0.045
8,ATATTAAG,0.122
9,AAATATAT,0.295
10,AGGGCCAA,-0.313
11,ACAATCAG,0.134
12,GTCAGCGA,-0.0481
13,AGCTTCAG,-0.115
14,GATTATGC,0.172
15,CGGAGGAG,-0.182
16,CATCCACG,0.0707
17,GCCACATA,0.064
18,CCCACAGC,-0.192
19,AGGCATAC,0.0609
20,ATGCTACA,-0.0162
21,GGTAAGCA,0.318
22,ACTAAGAT,0.2
23,CAAGCACA,-0.0819
24,CCGCGCGC,0.0301
25,AACGGGAG,-0.0138

row,Sequence,PBM E-score
1,CACCCGGC,-0.351
2,CACGGGCC,-0.296
3,CGGGATTA,0.294
4,GCACATAA,0.0702
5,CATAAGGG,0.1
6,GTAACGTA,0.129
7,CACATAAC,-0.00529
8,GTGTTGTA,0.0125
9,AACATAAT,0.346
10,ATTATACG,0.257
11,CTATATTC,0.0546
12,TAATGTAA,0.33
13,CTGCTTAA,0.00628
14,ATGATTTA,0.268
15,CAAGGGTG,-0.166
16,CTTATATA,0.348
17,ATTTAATA,0.295
18,CCTGCAAG,-0.215
19,ATACGTAG,0.116
20,ATTGGCGG,-0.0494
21,AATTTAGG,0.168
22,CAATGAAA,0.0978
23,AAGTCAAC,0.0456
24,CCCACCCA,0.21
25,ATTCTTGG,0.153

row,Sequence,PBM E-score
1,ACGTATTG,0.0396
2,AGTAATGG,0.162
3,AAACCAAT,0.188
4,CTTTGGTA,-0.205
5,CGCCAAAC,-0.072
6,ATACTCCA,0.122
7,AATACAAT,0.154
8,ATATGAAA,0.259
9,CTTTGTAA,0.115
10,AGCTGCCG,-0.0554
11,ATAAGAAA,0.156
12,TCGATGCA,0.152
13,ACAATTTC,0.139
14,CCGTTGGC,-0.124
15,CGTAGACG,-0.217
16,ACAGCTTG,0.11
17,GAATCCTA,0.0175
18,CCTGATTA,0.252
19,ATATATAC,0.316
20,ATTACGAG,0.299
21,ATAATAAA,0.24
22,AAACATAG,-0.0763
